According to the supplement of paper PMC10981050:
Where a name gives a salt, the structure may show the parent alone.

Each compound was assayed on OCI-AML2 (assay: cell viability relative to vehicle control; higher = less cytotoxic). Conditions: 10 µM; SRSF2 genotype: wt/wt.
In short: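 Four leukaemia lines, as CRISPR-edited mutant clones and isogenic wild-type clones, were tested against Selleck bioactive, kinase and epigenetic probe libraries after removal of identity-inconsistent compounds. Cells were exposed to a single 10 µM dose for 48 h, and CellTiter-Glo luminescence was then read. Viability was calculated relative to the on-plate vehicle control.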

Row | SMILES | cell viability [%]
1 | O=C(Nc1cc(Cl)cc2c1[nH]c1cnccc12)c1cccnc1 | 85.9
2 | Cc1cc(-c2ccc(/N=N/c3ccc4c(S(=O)(=O)O)cc(S(=O)(=O)O)c(N)c4c3O)c(C)c2)ccc1/N=N/c1ccc2c(S(=O)(=O)O)cc(S(=O)(=O)O)c(N)c2c1O [Evans Blue] | 67.6
3 | COc1cc(N2CCN(C)CC2)ccc1Nc1ncc2c(n1)N(C)c1ccccc1C(=O)N2 | 73.2
4 | COc1cc2c(cc1OC)-c1cc3ccc(OC)c(OC)c3c[n+]1CC2 [Palmatine chloride] | 80.9
5 | C[C@H]1CO[C@@H]2Cn3cc(C(=O)NCc4ccc(F)cc4F)c(=O)c(O)c3C(=O)N12 | 86.6
6 | CN(C)CCc1c[nH]c2ccc(Cn3cncn3)cc12 [Rizatriptan Benzoate (Maxalt)] | 83.5
7 | Cc1ccc(NC(=O)C2(c3ccc4c(c3)OC(F)(F)O4)CC2)nc1-c1cccc(C(=O)O)c1 [VX-809 (Lumacaftor)] | 122
8 | C=CC(=O)Nc1cccc(Nc2nc(Nc3ccc(Oc4ccnc(C(=O)NC)c4)cc3)ncc2F)c1 | 63.8
9 | Cc1cc(Nc2ncc(Cl)c(Nc3ccccc3S(=O)(=O)C(C)C)n2)c(OC(C)C)cc1C1CCNCC1 [Ceritinib (LDK378)] | 0.01
10 | C[C@@H](Oc1cc(-n2cnc3ccc(CN4CCN(C)CC4)cc32)sc1C(N)=O)c1ccccc1C(F)(F)F | 17.1
11 | CC(C)c1onc(-c2c(Cl)cccc2Cl)c1COc1ccc(/C=C/c2cccc(C(=O)O)c2)c(Cl)c1 | 82
12 | C[C@@H]1O[C@@H](O[C@H]2[C@H](Oc3cc(O)c(C(=O)CCc4ccc(O)cc4)c(O)c3)O[C@H](CO)[C@@H](O)[C@@H]2O)[C@H](O)[C@H](O)[C@H]1O [Naringin Dihydrochalcone (Naringin DC)] | 111
13 | CC(=O)[C@H]1CC[C@H]2[C@@H]3CCC4=CC(=O)CC[C@]4(C)[C@H]3CC[C@]12C [Progesterone (Prometrium)] | 59.9
14 | CCOc1cc(C=O)ccc1OC(C)=O [Ethyl vanillin acetate] | 108
15 | Clc1ccc(CSC(Cn2ccnc2)c2ccc(Cl)cc2Cl)cc1 (configuration not stated) [Sulconazole Nitrate] | 45.1
16 | Cc1[nH]c(/C=C2\C(=O)Nc3ccc(S(=O)(=O)Cc4c(Cl)cccc4Cl)cc32)c(C)c1C(=O)N1CCC[C@@H]1CN1CCCC1 | 0.09

Row | SMILES | cell viability [%]
17 | CN(C)CCCC1(c2ccc(F)cc2)OCc2cc(C#N)ccc21 (configuration not stated) [Citalopram HBr] | 97.9
18 | Cc1cc(Nc2cc(N)ncn2)c(=O)n2c1C(=O)NC21CCCCC1 | 88.5
19 | COc1ccc2c(c1O)-c1c(O)c(OC)cc3c1[C@H](C2)[N+](C)(C)CC3 [Magnoflorine] | 107
20 | CN1CCN(c2ccc(Nc3cc(-c4cccc(-n5ccc6cc(C7CC7)cc(F)c6c5=O)c4CO)cn(C)c3=O)nc2)CC1 | 4.49
21 | Cc1cccc(C)c1N(CC(=O)Nc1ccc(-c2ncon2)cc1)C(=O)C1CCS(=O)(=O)CC1 [Amenamevir] | 93.4
22 | O=C1C[C@@H]2[C@@H](CO)[C@H](O)C[C@@H]2O1 [Corey Lactone Diol] | 93.3
23 | CC(=O)/N=c1/sc(S(N)(=O)=O)nn1C [Methazolamide] | 105
24 | O=C(NCc1ccncc1)C12CC3CC(C1)CC(c1ccc(Cl)cc1)(C3)C2 | 55.1
25 | COc1cc2c(=O)c(-c3ccc(O)cc3)coc2cc1O[C@@H]1O[C@H](CO)[C@@H](O)[C@H](O)[C@H]1O [Glycitin] | 87
26 | O=c1cc(-c2ccccc2)oc2c1ccc1ccccc12 [alpha-Naphthoflavone] | 99.7
27 | CC(CN(C)C)Oc1nc(Nc2cc3cccc(Cl)c3cn2)cnc1C#N (configuration not stated) | 18.5
28 | C[C@@H](Oc1ccc2[nH]nc(/C=C/c3cnn(CCO)c3)c2c1)c1c(Cl)cncc1Cl | 4.14
29 | C1=N/C2=N/c3ccc(OCCN4CCCC4)c(c3)COC/C=C/COCc3cccc(c3)C(=C1)N2 [Pacritinib (SB1518)] | 0.32
30 | C[C@H]1C[C@H]2[C@@H]3CCC4=CC(=O)C=C[C@]4(C)[C@@]3(F)[C@@H](O)C[C@]2(C)[C@@]1(O)C(=O)CO [Betamethasone (Celestone)] | 108
31 | OCCN(CCO)c1nc(N2CCCCC2)c2nc(N(CCO)CCO)nc(N3CCCCC3)c2n1 [Dipyridamole (Persantine)] | 108
32 | CCOc1ccccc1OC(c1ccccc1)C1CNCCO1 (configuration not stated) [Reboxetine mesylate] | 97.4
